Screening data deposited in PubChem BioAssay by National Center for Advancing Translational Sciences (NCATS).
MCF10A rerep: inducers of DNA re-replication in MCF 10A breast cells; 350,000 tested, 2.9% active; Potency, µM (top dose mostly 46.1 µM), for the others: at the highest dose activity, positive = re-replication, usual class: activators; MCF 10A DNA re-replication, Hoechst nuclear intensity, 48 h; further: % of control where 0% means no effect; nearly all actives have a fitted effect of over 50% in size
SW480 rereplic: induces DNA re-replication in SW480 colon adenocarcinoma cells | Potency, µM (series often up to 46.1 µM), for inactives: top-dose re-replication activation, hits mostly activators | SW480 DNA re-replication, Hoechst DNA content imaging, 48 h | 340,000 tested, 1.8% active | AID 624297; further: % of control where 0% means no effect; nearly all actives have a fitted effect of over 55% in size
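Per well, 250 cells were exposed to pinned compound for 48 hr. Nuclear DNA was visualised with Hoechst (40 min, 37 C) and total object intensity recorded by fluorescence scanning.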
KB-3-1 tox: KB-3-1 parental cell cytotoxicity; AID 1347075; KB-3-1 viability, CellTiter-Glo ATP luminescence, 72 h; 400,000 tested, 1.4% active; Potency, µM (series often up to 46.1 µM), usual class: cytotoxic; further: on the % scale 0 is the no-effect control and ±100 the full control effect; nearly all actives have a fitted effect of over 60% in size
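KB-3-1 parental drug-naive adenocarcinoma cells in DMEM/10% FBS, incubated 72 h at 37 C with pin-transferred compounds across a concentration series. Viability by CellTiter-Glo luminescence; concentration-response curves fitted after normalization.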
TSG101-PTAP inh: blocks PTAP/TSG101 interaction to inhibit HIV-1 budding | 340,000 tested, under 10 active | Potency, µM (top dose mostly 115 µM), without a hit: at the highest dose activity change, negative = inhibition, hits mostly inhibitors | Q99816 | Fluorescence polarization, FITC-PTAP peptide / Tsg101 binding; active means well fitted inhibition curve with a large enough effect in the main read-out, with a control signal flat, not every such curve was filed as active; inconclusive means small, poorly fitted or top-dose-only effect, or effect the other way, or a change in a side signal; inactive means no such curve, though single readings can be large or run the other way; further: % of control where 0% means no effect
Target sequence (Q99816 whole entry, looked up): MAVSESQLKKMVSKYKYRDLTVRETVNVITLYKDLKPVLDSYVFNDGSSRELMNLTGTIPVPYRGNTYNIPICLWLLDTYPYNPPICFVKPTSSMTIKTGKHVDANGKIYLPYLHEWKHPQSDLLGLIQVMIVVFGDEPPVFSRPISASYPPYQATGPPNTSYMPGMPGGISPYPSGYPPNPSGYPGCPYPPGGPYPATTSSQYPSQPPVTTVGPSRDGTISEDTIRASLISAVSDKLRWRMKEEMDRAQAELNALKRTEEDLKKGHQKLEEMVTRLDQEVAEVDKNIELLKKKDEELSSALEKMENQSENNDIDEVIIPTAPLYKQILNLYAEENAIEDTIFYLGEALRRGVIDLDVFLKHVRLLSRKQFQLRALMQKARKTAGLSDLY
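FP read-out: FITC-PTAP peptide, 50 nM final, binding Tsg101 binding domain, 10 uM final; 20 min, r.t.; 10 mM HEPES pH 7.5, 0.15 M NaCl, 0.01% Tween 20, 3 mM EDTA, 0.1 mM TCEP.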
KB-V1 MDR tox: kills drug-selected multidrug resistant KB-V1 cells; KB-V1 MDR cells viability, CellTiter-Glo, 72 h; Potency, µM (series often up to 46.1 µM), actives largely listed as cytotoxic; 400,000 tested, 3.4% active; AID 1347076; further: on the % scale 0 is the no-effect control and ±100 the full control effect; nearly all actives have a fitted effect of over 60% in size
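Cytotoxicity via CellTiter-Glo luminescence after 72 h compound exposure at 37 degrees C. Cells: drug-selected KB-V1 line, DMEM phenol-red free plus 10% FBS. Compounds tested at multiple concentrations; normalized data fitted to concentration-effect curves.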
RGS4 inh: blocks human RGS4-accelerated GTP hydrolysis; P49798; Transcreener GDP fluorescence polarization, RGS4-accelerated GTP hydrolysis; Potency, µM (top dose mostly 114 µM), for the others: top-dose activity change, negative = inhibition, actives largely listed as inhibitors; 390,000 tested, 0.039% active; further: on the % scale 0 is the no-effect control and ±100 the full control effect; nearly all actives have a fitted effect of over 75% in size
Target sequence (P49798 whole entry, looked up): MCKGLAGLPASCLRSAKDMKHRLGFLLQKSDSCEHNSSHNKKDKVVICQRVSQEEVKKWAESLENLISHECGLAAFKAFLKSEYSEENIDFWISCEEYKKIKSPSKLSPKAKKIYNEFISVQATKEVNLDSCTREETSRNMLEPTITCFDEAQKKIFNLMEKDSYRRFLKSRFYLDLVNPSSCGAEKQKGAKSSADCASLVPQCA
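MLSMR compounds (23 nl, pin-transferred) preincubated 10 min at room temperature with a 500nM (2x) first reagent, then RGS4 at 900nM (2x) plus Transcreener GDP mix added; fluorescence polarization (620/688 nm) read before and after 90 min at 30 °C.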
Numbers without * were called inactive; i = inactive; ? = inconclusive; / = no result shown; ! = a repeat was not active; [ ] = dose if it differs, or a comment. In the library only some 6.6% were active in any assay of this set; here they are far more common. Unless noted, the call rests on the fitted dose curve; in most records, active means well fitted curve in the direction sought with a large enough effect; inconclusive means small, poorly fitted or top-dose-only effect, or another doubt; inactive means no such curve, though single readings can be large; an effect the other way counts as inactive or inconclusive. Potency means the concentration at half of the fitted maximal effect.

SMILES	MCF10A rerep	SW480 rereplic	KB-3-1 tox	TSG101-PTAP inh	KB-V1 MDR tox	RGS4 inh
Cc1nc(SCC(=O)N2CCN(c3ccccc3)CC2)n[nH]1	-6.1%	0.7%	i	-0.4%	i	-6.0%
Cc1ccc(NC(=O)C2CCCN(c3nnc(-n4c(C)ccc4C)s3)C2)c(C)c1 (centres undefined)	/	/	/	/	/	-32.6%
COc1ccccc1C(NC(C)=O)c1cc(Cl)c2cccnc2c1O (centres undefined)	?	0.581µM*	?	0.8%	?	3.0%
Cc1cc(C)c(C(=O)/C=C/c2cccc3ccccc23)c(=O)[nH]1	16.4µM*	23.1µM*	6.51µM*	0.2%	8.2µM*	-11.3%
CCOc1ccc(-n2c(=O)c3c(C)c(C(=O)N(C)C)sc3n(CC(=O)Nc3c(C)cc(C)cc3C)c2=O)cc1	/	/	/	/	/	20.5%
c1ccc2nc(-c3nc4ccccc4o3)ccc2c1	-14.5%	1.3%	11.2µM*	-10.5%	i	10.1%
CCOC(=O)C(C)Oc1cccc2c(=O)n(CC(=O)NCc3ccccc3)ccc12 (centres undefined)	0.581µM*	1.3µM*	1.16µM*	-0.8%	2.06µM*	-0.2%
CCN(C(=O)c1cc2c(=O)[nH]c3ccc(C)cc3c2s1)c1cccc(C)c1	?	?	i	-0.7%	i	-10.1%
COc1cc(/C=C(/C#N)c2nc3ccccc3[nH]2)ccc1OCC(=O)Nc1ccccc1C	18.4µM*	26.6%	?	-5.9%	1.84µM*	-14.2%
COCCNC(=O)CSc1nnc2[nH]c(=O)cc(C)n12	/	/	/	/	/	25.2%
CCOc1cc(C)c(S(=O)(=O)Nc2ccc3cn[nH]c3c2)cc1C	-2.0%	-1.0%	20.6µM*	-6.6%	?	-0.5%
FC(F)(F)c1nnc2c(Sc3ccccc3)nc3ccccc3n12	?	?	11.6µM*	-3.4%	?	13.3%
Cc1cc(C)nc(SCC(=O)Nc2ccc(S(=O)(=O)NC(C)(C)C)cc2)n1	-3.2%	1.0%	i	1.2%	20.6µM*	35.8%
C#CC[N+](CC)(CC)CC#Cc1ccccc1	1.6%	-5.6%	i	-0.6%	i	4.0%
Cc1cc(C)c2c(N)c(C(=O)Nc3ccc(F)cc3)sc2n1	20.6µM*	16.6%	?	-12.4%	i	29.5%
O=C(COc1ccc2ccccc2c1)Nc1ccc2c3c(cccc13)CC2	20.6µM*	-9.1%	i	-4.1%	i	14.7%
CCOc1ccc(S(=O)(=O)Nc2ccc3c(c2)N(C(C)=O)CCC3)cc1	/	/	/	/	/	-9.1%
COc1ccc(-c2cc(=O)c3ccc(O)cc3o2)cc1	18.6%	6.7%	i	-1.3%	i	7.2%
CCCCCCSc1cccc(-c2nc3ccc(Cl)cn3c2NCc2ccccc2)c1	20.6µM*	-2.9%	i	/	?	12.6%
Cc1nc(-c2ccccc2)ccc1C(=O)O	?	4.9%[1.84 µM]	i	-2.3%	i	17.3%
CC[C@]1(c2ccccc2OC)ON(c2ccccc2C(F)(F)F)C1=O	?	?	23.1µM*	-6.6%	?	-18.5%
c1ccc(CN(CC2=NCCN2)c2ccccc2)cc1	8.7%	0.231µM*!	i	0.1%	i	6.6%
Cc1cccn2c(=O)c(C(=O)NCc3cccc(F)c3)cnc12	/	/	i	/	?	16.6%
COc1ccc(CNC(=O)c2c(O)c3cccc4c3n(c2=O)CCC4)cc1	-0.4%	-54.1%	i	-0.9%	14.6µM*	-18.1%
CN1CCCC1CCOC(C)(c1ccccc1)c1ccc(Cl)cc1 (centres undefined)	13.5%	7.08µM*	i	?	?	23.1%
SMILES	MCF10A rerep	SW480 rereplic	KB-3-1 tox	TSG101-PTAP inh	KB-V1 MDR tox	RGS4 inh
CCCn1c(C)cc(/C=C(\C#N)C(=O)OCC(=O)Nc2ccc(OC)c(Cl)c2)c1C	3.5%	6.9%	i	4.7%	?	8.6%
C#CC[N+](C)(C)CC#Cc1ccc(C)cc1	5.9%	-14.5%	11.6µM*	-1.3%	i	4.5%
O=C(CN1CCN(S(=O)(=O)c2ccccc2)CC1)NC(=O)NC1CCCCC1	6.9%	-0.2%	i	-1.0%	i	3.6%
CCCCC1C(=O)CC[C@H]2[C@@H]1CC(=O)[C@@H]2C/C=C\CCCC(=O)O (some centres undefined)	64.1%	1.84µM*	i	-2.3%	i	-2.1%
NC(=S)N/N=C/c1ccccc1OCc1cccc(Cl)c1	?	?	18.4µM*	-4.4%	i	-34.3%
N=C1/C(=C\c2ccc(-c3cccc(C(=O)O)c3)o2)C(=O)N=C2SC=C(c3ccccc3)N12	3.26µM*	8.2µM*	i	-7.7%	i	15.2%[11.4 µM]
CNS(=O)(=O)c1cn(CC(=O)N2CCN(c3cc(C)ccc3C)CC2)cc1S(=O)(=O)NC	/	/	i	/	i	-11.1%
Cc1ccc(C(=O)N[C@H](C(=O)NC2CCCCC2)C(C)C)cc1	-3.4%	2.3%	i	1.1%	10.3µM*	-20.7%
NC(=O)N1c2ccccc2C=Cc2ccccc21	?	-3.7%	i	-4.7%	i	-21.9%[56.9 µM]
c1ccc(N(c2ccccc2)c2nc(N3CCCC3)nc(-n3ccnc3)n2)cc1	3.66µM*	?	i	-2.1%	i	-0.5%
Nc1ccc2c(c1)C(=NO)c1cc([N+](=O)[O-])ccc1-2	11.0%	10.3µM*	i	-0.6%	i	-19.6%
CCCCOc1ccccc1NC(=O)CC1Sc2ccccc2NC1=O (centres undefined)	/	/	i	/	i	-29.3%
O=C(Nc1ccc(Cl)cn1)c1ccccc1[N+](=O)[O-]	?	14.6µM*	?	-4.8%	?	-34.1%
CN(C)CCNc1nccc(N2CCN(C)CC2)n1	/	/	?	/	i	/
CCOc1ccc(CCNC(=O)CN2C(=O)COc3ccc(S(=O)(=O)N4CCC(C)CC4)cc32)cc1	/	/	?	/	?	-4.5%
CC(=O)c1c(C)n([O-])c2cc(F)c(F)cc2[n+]1=O	?	?	16.4µM*	-9.4%	?	-19.8%
